PubChem BioAssay (NCI)
About 83,000 compounds went through this panel and 20% of them were active in at least one assay; those are over-represented in the sample as a whole.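 Note: values are percent growth. 100 is the growth of untreated cells, values between 100 and 0 indicate rising inhibition; between -100 and 0 indicates cell death.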 A number with no mark means an inactive call. The source made the active and inactive calls. The calls were made as follows: active = growth percent below 10; inactive = the rest.

Experiments:
Assay in all cases: NCI-60 one-dose screen, 48 h (100 = growth as untreated, 0 = no growth, -100 = all killed)
Conditions in all cases: 10 µM unless noted
NCI-H23 lung = test system: NCI-H23 lung
NCI-H226 lung = test system: NCI-H226 lung
NCI-H322M lung = test system: NCI-H322M lung
HOP-62 NSCLC = test system: HOP-62 NSCLC
NCI-H460 lung = test system: NCI-H460 lung
NCI-H522 lung = test system: NCI-H522 lung
A549/ATCC NSCLC = test system: A549/ATCC NSCLC
786-0 renal = test system: 786-0 renal
DU-145 prostate = test system: DU-145 prostate
K-562 leukemia = test system: K-562 leukemia
MALME-3M melanoma = test system: MALME-3M melanoma
MDA-MB-231 breast = test system: MDA-MB-231 breast
RXF 393 renal = test system: RXF 393 renal
SF-295 CNS = test system: SF-295 CNS
SF-539 CNS = test system: SF-539 CNS
UACC-257 melanoma = test system: UACC-257 melanoma
M14 melanoma = test system: M14 melanoma
HCT-15 colon = test system: HCT-15 colon
SF-268 CNS = test system: SF-268 CNS
COLO 205 colon = test system: COLO 205 colon

Structure (SMILES)	growth (NCI-H23 lung)	growth (NCI-H226 lung)	growth (NCI-H322M lung)	growth (HOP-62 NSCLC)	growth (NCI-H460 lung)	growth (NCI-H522 lung)	growth (A549/ATCC NSCLC)	growth (786-0 renal)	growth (DU-145 prostate)	growth (K-562 leukemia) [%]	growth (MALME-3M melanoma)	growth (MDA-MB-231 breast)	growth (RXF 393 renal)	growth (SF-295 CNS)	growth (SF-539 CNS)	growth (UACC-257 melanoma)	growth (M14 melanoma)	growth (HCT-15 colon)	growth (SF-268 CNS)	growth (COLO 205 colon) [%]
COc1cc(-c2cc(C(=O)Nc3nc4ccccc4s3)nc3cc(-c4ccccc4)nn23)cc(OC)c1OC	49.1%	70.2%	90.9%	46.6%	79.3%	18.8%	77.5%	81.6%	51.5%	53.2	28.5%	66.1%	66.7%	53%	4.14% (active)	59.1%	26.3%	85.3%		
COc1ccc(C2=NNC(c3cc(Cc4ccc(O)c(C5CC(c6ccc(OC)cc6)=NN5)c4)ccc3O)C2)cc1 (stereo not given)	35.9%	82.6%	32.1%	60%	27.5%	-7.59% (active)	35.2%	56.1%	69.3%		78.9%	58.3%	72.6%	6.47% (active)	57.2%	70.6%		43.3%	44%	
Cn1cc(-c2csc(-c3cn(C)c4ncccc34)n2)c2cc(F)cnc21	70.5%	94.4%	112%	99.1%	84.1%	22.2%	73.6%	91%			80.7%	62.6%	82.4%	69.5%	101%	84.1%	62.8%		95.4%	
COc1cc(/C=C/c2nnc(-c3cc(-c4ccccc4)n[nH]3)o2)cc(OC)c1OC	92.6%	100%	106%	102%	107%	85.4%	97.5%	118%	108%	98.2	98.3%	111%	111%	105%	92.6%	105%	127%	102%		
CC/C(=C\c1ccc(N(C)C)cc1)c1nc2ccccc2c(=O)[nH]1	121%	110%	104%	108%	102%	103%	98%	94.6%	105%	71.4	144%	91.2%	99.6%		106%	111%	121%	99.8%	92.9%	
Oc1ccc(Cc2ccc(O)c(C3CC(c4ccc(Cl)cc4)=NN3)c2)cc1C1CC(c2ccc(Cl)cc2)=NN1 (stereo not given)	17.4%	53.6%	7.95% (active)	31.6%	4.56% (active)	-6.56% (active)	14.7%	18.2%	32.6%		29.7%	12.7%	66.5%	-26.9% (active)	40.7%	23.7%	24.5%	17.2%	29.8%	
Cc1c(C(N)=O)sc2ncn(CC(=O)Nc3ccc(Cl)cc3)c(=O)c12	110%	105%	114%	97%	110%	141%	106%	104%	126%	96.8		108%	105%		108%	148%	103%		119%	
C=C(C)[C@@H]1C/C=C(/C=O)CC[C@@H]2O[C@@]2(C)CC/C=C(\C)CC1	116%	98.9%	91%	110%	98.7%	186%	104%	106%	112%	136		111%	104%		105%	141%	115%	105%	112%	
COc1ccc(-n2nc3c(c2-c2ccc(OC)c(OC)c2)-c2oncc2CC3)cc1	93.3%	106%	97.7%	94.1%	90.3%	18.1%	82.5%	78%			100%	80%	83.8%	84%	114%	110%	93.6%		84%	
C/C(=N/N=C(N)N)c1ccc(Cl)cc1	95.1%	96%	90.2%	98.8%	102%	89%	106%	89.6%	106%	67.8	143%	84%	90.5%		100%	77.1%	86.9%	102%	101%	
COc1cc(OC)c2cc(C(=O)O)c(=O)oc2c1	96.8%	96.8%	79.8%	103%	95.3%	97.3%	123%	83.9%	129%	95.1	113%	94.3%	105%		102%	76%	103%	106%	110%	
NC(N)=NN=c1c(=O)c2ccccc2c1=O	58%	94.6%	102%	32.3%	0.312% (active)	80.8%	95.1%	108%	-97.4% (active)		-96.4% (active)	90.8%		66%	112%	106%	-90.8% (active)	43.4%	50.6%	
Cc1ccc(NC(=O)CSc2nnc3n(Cc4ccccc4)c(=O)c4c(C)c(C(N)=O)sc4n23)cc1	78.4%	28.9%	46.2%	-7.47% (active)	-40.9% (active)	31.5%	77.7%	16.9%	39%		11.4%	-6.14% (active)	79.9%	53%		56.4%		84.4%	55.8%	
CCC(C)CC(CC)NCCN1CCN(C(CC)CC(C)CC)C1=S (stereo not given)	42.5%	47%	78.8%	29.1%	9.44% (active)	-12% (active)	50.2%	56.5%	29.5%		-33.8% (active)	-12.4% (active)		56.1%	69.2%	39.5%	-47.3% (active)	22.5%	61.8%	
Clc1nc(Cl)c2ncn(-c3ccccc3)c2n1	99.9%	93.4%	76.8%	99.4%	89.2%	-68.9% (active)		88.5%	36.7%	36.2	48.4%	63.1%	56.1%	106%	85.2%	67%	35.6%	44.8%	68.8%	80.9
NC(N)=NC(N)=NCCCc1ccccc1	50.2% [100 µM]	63.4% [100 µM]	84.6% [100 µM]	65.1% [100 µM]	81.6% [100 µM]	47.2% [100 µM]	62.3% [100 µM]	56.2% [100 µM]			63.9% [100 µM]	69% [100 µM]	72.4% [100 µM]	49.4% [100 µM]	66.5% [100 µM]	62.8% [100 µM]	76.6% [100 µM]	80.3% [100 µM]	59.5% [100 µM]	
CC[N+](CC)(CCOCCOCC[N+](CC)(CC)Cc1ccc([N+](=O)[O-])cc1)Cc1ccc([N+](=O)[O-])cc1	99.2%	91.7%	117%	76.4%	96.8%	93.4%		109%	119%	98	105%	91.3%	110%	103%	105%	90.9%	101%	105%	98.6%	106
